Holding throughout (assay): NCI-60 one-dose screen, 48 h (100 = growth as untreated, 0 = no growth, -100 = all killed)
In one experiment the test system is HCT-15 colon. The note with it: 10 µM.
In another experiment the test system is HT29 colon. The note with it: 10 µM.
A further experiment concerns SNB-75 CNS. The note with it: 10 µM.
The subject of a further experiment is SNB-19 CNS. The note with it: 10 µM.
In another experiment the test system is U251 CNS. The note with it: 10 µM unless noted.
In a further experiment the test system is PC-3 prostate. The note with it: 10 µM.
In another experiment the test system is SK-MEL-5 melanoma. Particulars: 10 µM unless noted.
A further experiment has as its system UACC-62 melanoma.
A further experiment deals with LOX IMVI melanoma. The note with it: 10 µM unless noted.
The next experiment has as its system SK-MEL-28 melanoma. The note with it: 10 µM.

Values joined by “and” are separate entries in the source; they are usually repeats but may differ in a detail not shown here. Identical values can stand only once. The panel holds about 83,000 compounds, 20% with a hit somewhere; the sample as a whole holds those more often.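 Method: cells in 96-well plates; compound added at one concentration; 48 h incubation; percent growth measured; values under 10 scored active.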 Values without a mark were called inactive. Active and inactive are the calls of the source.

Regarding `OCC(O)C(O)C(O)C(/C=N/Nc1ccccc1)=N/Nc1ccccc1` (centres undefined), the growth with HCT-15 colon is 75%; in the experiment on HT29 colon, 93.2%; in the experiment with SNB-75 CNS, 66.3%; in the experiment on SNB-19 CNS it was 97.4%; in the experiment with U251 CNS, 90.9%; in the experiment with PC-3 prostate it was 72.6%. Besides, the growth in the experiment with SK-MEL-5 melanoma is 86.8%; in the experiment on UACC-62 melanoma (10 µM), 43.6%; in the experiment on LOX IMVI melanoma it was 51.8%; in the experiment on SK-MEL-28 melanoma, 103%.

Consider `Cc1cc(O)c(C(C)C)cc1Cl`, for which the growth with HCT-15 colon is 106%; in the experiment with SNB-75 CNS it was 93.2%; in the experiment on SNB-19 CNS, 103%; with U251 CNS, 101%; in the experiment on PC-3 prostate, 101%; in the experiment with SK-MEL-5 melanoma, 103%. For the same molecule, the figures for the growth in the experiment on UACC-62 melanoma (10 µM), in the experiment with LOX IMVI melanoma and in the experiment on SK-MEL-28 melanoma were 103%, 98.3% and 105%, respectively.

As for `CCO/C=C1\SC(=S)N(c2cccc(O)c2)C1=O`, the growth in the experiment with HCT-15 colon is 104%; in the experiment on HT29 colon, 98.5%; in the experiment with SNB-75 CNS it was 74.7%; in the experiment on SNB-19 CNS it was 96.3%; in the experiment with U251 CNS it was 102%; in the experiment with PC-3 prostate, 98%. Further, the growth in the experiment on SK-MEL-5 melanoma is 99.4%; with UACC-62 melanoma (10 µM), 103%; in the experiment with LOX IMVI melanoma, 103%; in the experiment on SK-MEL-28 melanoma it was 102%.

For the molecule `CC(=O)Nc1cc(C)ccc1C`, the growth with HCT-15 colon is 101%; in the experiment on SNB-75 CNS, 96.2%; in the experiment on SNB-19 CNS, 101%; in the experiment with U251 CNS it was 101%; in the experiment with PC-3 prostate, 106%; in the experiment on SK-MEL-5 melanoma, 93.3%. Also, the growth in the experiment with UACC-62 melanoma (10 µM) was 98.3%; in the experiment with LOX IMVI melanoma, 101%; in the experiment on SK-MEL-28 melanoma, 105%.

For `COc1ccc(CC(=O)c2ccc(O)cc2O)cc1`, the growth in the experiment on HCT-15 colon is 131%; in the experiment on HT29 colon it was 112%; in the experiment with SNB-75 CNS it was 111%; in the experiment with U251 CNS it was 116%; in the experiment with PC-3 prostate, 109%; in the experiment with SK-MEL-5 melanoma, 103%. For the same molecule, the growth is 120% in the experiment with UACC-62 melanoma (10 µM), 108% in the experiment on LOX IMVI melanoma and 139% with SK-MEL-28 melanoma.

`NNc1c2ccccc2nc2ccccc12`: the growth in the experiment on HCT-15 colon is 35.1%; with SNB-75 CNS, 55%; in the experiment with SNB-19 CNS, 56.9%; in the experiment with U251 CNS, 48%; with PC-3 prostate, 50.7%; in the experiment on SK-MEL-5 melanoma it was 22%. Moreover, the growth in the experiment on UACC-62 melanoma (10 µM) was 45.2%; in the experiment with LOX IMVI melanoma, 58.7%; with SK-MEL-28 melanoma it was 76.7%.

For the molecule `CC(C)(C)CC(C)(C)c1ccc(OCCO)cc1`, the growth in the experiment on HCT-15 colon was 99.8%; with SNB-75 CNS, 101%; in the experiment on U251 CNS, 104%; in the experiment on PC-3 prostate it was 117%; in the experiment with SK-MEL-5 melanoma it was 119%; with UACC-62 melanoma (10 µM), 106%. Also, the growth is 99.1% with LOX IMVI melanoma and 141% in the experiment on SK-MEL-28 melanoma.

Consider `NC1=C(Cl)C(=O)c2ccccc2C1=O`, for which the growth was 51% in the experiment on HCT-15 colon; -0.135% (active) in the experiment on SNB-75 CNS; 50.5% with U251 CNS; 53% in the experiment with PC-3 prostate; -80.8% (active) with SK-MEL-5 melanoma; -41.4% (active) in the experiment with UACC-62 melanoma (10 µM). Besides, the values for the growth with LOX IMVI melanoma and in the experiment with SK-MEL-28 melanoma were 19.2% and 105%, respectively.

Consider `CC(C)C1=C(O)C2=C(C(=O)C1=O)C1(C)CCCC(C)(C)C1CC2O` (centres undefined), for which the growth in the experiment with UACC-62 melanoma (100 µM) was -73.2% (active) and -96.5% (active).

On to `O=C1NC(=O)c2cc([N+](=O)[O-])ccc21`, for which the growth in the experiment on HCT-15 colon was 107%; in the experiment with SNB-19 CNS, 109%; with U251 CNS it was 109%; in the experiment on PC-3 prostate, 101%; in the experiment on SK-MEL-5 melanoma, 104%; with UACC-62 melanoma (10 µM) it was 102%. Besides, the values for the growth in the experiment on LOX IMVI melanoma and in the experiment with SK-MEL-28 melanoma were 104% and 120%, respectively.

As for `COc1cccc2c1C(=O)c1c(O)c3c(c(O)c1C2=O)C[C@@](O)(C(C)=O)C[C@@H]3OC1CC(N)C(O)C(C)O1` (some centres undefined), the growth with HCT-15 colon was 3.22% (active); with SNB-75 CNS it was -82.7% (active); in the experiment with U251 CNS, 3.16% (active); with PC-3 prostate it was -25.8% (active); in the experiment on SK-MEL-5 melanoma, -90.5% (active); in the experiment on UACC-62 melanoma (10 µM) it was -71.8% (active). Further, the growth in the experiment on UACC-62 melanoma (50 µM) is -98.9% (active) and -100% (active); in the experiment with LOX IMVI melanoma, 1.63% (active); with SK-MEL-28 melanoma, -51% (active).

For the molecule `CSC1SCC2C(=O)N(C)C(C(C)C)C(=O)OCC(NC(=O)c3cnc4ccccc4n3)C(=O)NC(C)C(=O)N(C)C1C(=O)N(C)C(C(C)C)C(=O)OCC(NC(=O)c1cnc3ccccc3n1)C(=O)NC(C)C(=O)N2C` (centres undefined), the growth in the experiment with HCT-15 colon was 4.08% (active); in the experiment on SNB-75 CNS it was -80.2% (active); in the experiment on U251 CNS, 5.23% (active); with PC-3 prostate it was -12.7% (active); in the experiment with SK-MEL-5 melanoma it was -73.1% (active); with UACC-62 melanoma (10 µM), -77% (active). For the same molecule, the figures for the growth in the experiment on LOX IMVI melanoma and in the experiment on SK-MEL-28 melanoma were 3.98% (active) and -13.9% (active), respectively.

As to `CO[C@H](C(=O)[C@@H](O)[C@@H](C)O)[C@@H]1Cc2cc3cc(OC4CC(OC5CC(O)C(O)C(C)O5)C(O)C(C)O4)c(C)c(O)c3c(O)c2C(=O)[C@H]1OC1CC(OC2CC(OC3CC(C)(O)C(O)C(C)O3)C(O)C(C)O2)C(O)C(C)O1` (some centres undefined), the growth in the experiment on HCT-15 colon is 6.74% (active); in the experiment on SNB-75 CNS, -56.9% (active); with U251 CNS, 9.37% (active); in the experiment with PC-3 prostate it was 10.5%; with UACC-62 melanoma (10 µM), -58.6% (active); with LOX IMVI melanoma, 7.02% (active).
